# Screening results (PubChem BioAssay)
# A selection: hits, their analogues and other compounds. The true share with any hit is near 2.3%.
# TMEM16A act – TMEM16A chloride channel activators or potentiators, primary screen, cell-based, HTS. HEK293 TMEM16A/YFP-H148Q/I152L, iodide quench fluorescence; stronger effect = lower value. 340,000 tested, 0.3% active. B-score at 10 µM;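 active means fluorescence-ratio B-score plate-corrected deviation score at least 3 library SD below zero, with starting fluorescence score within 5 deviations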;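 further: channel opened by trigger with iodide after compound preincubation; score built on the fluorescence ratio of max minus min over baseline; more negative score means more quench and so TMEM16A activation or potentiation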
# Target sequence (Q8BHY3 whole entry, looked up): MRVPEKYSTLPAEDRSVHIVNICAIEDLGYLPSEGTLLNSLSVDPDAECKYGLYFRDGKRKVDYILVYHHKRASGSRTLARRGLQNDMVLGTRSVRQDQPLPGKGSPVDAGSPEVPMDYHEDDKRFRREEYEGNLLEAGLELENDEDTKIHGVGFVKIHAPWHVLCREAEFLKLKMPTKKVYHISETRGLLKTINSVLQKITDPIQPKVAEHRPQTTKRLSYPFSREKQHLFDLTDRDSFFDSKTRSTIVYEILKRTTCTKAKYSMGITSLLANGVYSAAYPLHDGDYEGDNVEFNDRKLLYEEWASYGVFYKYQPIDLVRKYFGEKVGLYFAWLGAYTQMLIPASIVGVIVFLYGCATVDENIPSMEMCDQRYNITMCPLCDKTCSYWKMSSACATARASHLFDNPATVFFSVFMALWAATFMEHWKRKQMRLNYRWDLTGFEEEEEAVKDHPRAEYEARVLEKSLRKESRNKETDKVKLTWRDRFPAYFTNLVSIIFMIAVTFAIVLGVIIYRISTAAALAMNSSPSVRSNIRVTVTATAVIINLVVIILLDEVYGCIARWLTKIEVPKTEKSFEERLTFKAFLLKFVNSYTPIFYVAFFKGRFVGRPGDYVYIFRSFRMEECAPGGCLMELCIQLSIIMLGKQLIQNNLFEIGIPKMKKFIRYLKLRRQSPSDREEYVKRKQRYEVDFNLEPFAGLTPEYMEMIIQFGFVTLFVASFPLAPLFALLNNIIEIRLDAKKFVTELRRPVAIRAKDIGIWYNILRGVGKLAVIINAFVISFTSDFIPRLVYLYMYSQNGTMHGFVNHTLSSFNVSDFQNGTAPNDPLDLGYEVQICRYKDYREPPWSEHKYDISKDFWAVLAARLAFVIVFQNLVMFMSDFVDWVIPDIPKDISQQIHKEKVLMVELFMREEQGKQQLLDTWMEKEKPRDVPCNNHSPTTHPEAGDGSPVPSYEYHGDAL
# CHT inh – inhibitors of human choline transporter CHT | High affinity choline transporter 1 (Homo sapiens), Q9GZV3 | CHT-expressing cells, membrane potential dye, choline response; stronger effect = lower value | B-score at 10 µM | 310,000 tested, 0.86% active;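 active means B-score over 3 SD under the library average, and starting fluorescence ratio not unusually high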;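 further: choline stimulus applied at its EC90 after an EC20 pre-addition; B-score computed on integrated fluorescence ratio after choline addition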
# CHT PAM – CHT positive allosteric modulators, primary screen, cell-based, membrane potential dye, choline EC20 | AID 488977, 2010 | CHT-expressing cells; stronger effect = higher value; LV-AA mutant CHT in HEK293 cells | 310,000 tested, 0.49% active | B-score at 10 µM;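 active means initial fluorescence not abnormally high and integrated response B-score, plate-corrected, over 3 SD above library mean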
# TMEM16A inh – TMEM16A chloride channel inhibitors, primary screen, cell-based, HTS; HEK293 TMEM16A/YFP iodide influx fluorescence, ionomycin; normalized B-score (activity score, 25-100; higher = stronger inhibition) at 10 µM; 310,000 tested, 1.2% active; AID 588511, 2011;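 active means ratio plate-corrected score three or more library SD toward inhibition, starting fluorescence score within five deviations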;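 further: score derived from kinetic fluorescence span divided by baseline fluorescence per well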
# TMEM16A reconf – TMEM16A chloride channel inhibitors, confirmation, cell-based, re-confirmation. shares compounds with TMEM16A inh. HEK293 TMEM16A/YFP-H148Q, iodide quench fluorescence; ionomycin added to raise cell calcium. inhibition, % at 10 µM. 2,300 tested, 39% active. AID 652189, 2013;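 active means mean duplicate percent inhibition, scaled so buffer wells are 0 and the reference blocker 100, over three buffer SD above buffer mean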
# TMEM16A Ca cntr – calcium mobilization in TMEM16A/YFP HEK293 cells, confirmation, counter-screen for TMEM16A inhibitor project; shares compounds with TMEM16A inh; 2,300 tested, 2% active; Fluo4 calcium mobilization; calcium response (% of ionomycin), % at 10 µM;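 active means duplicate-averaged calcium signal over 20% of the ionomycin maximum, relative to buffer baseline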;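 further: each well's signal is peak minus trough fluorescence divided by its pre-addition baseline; 0% = buffer wells and 100% = ionomycin wells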
# YFP-HEK293 quench – iodide YFP quench changes in parental YFP-HEK293, counter-screen for TMEM16A inhibitor project, cell-based; YFP ratio F(max-min)/F0 at 10 µM; 2,300 tested, under 10 active; shares compounds with TMEM16A inh; ionomycin;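 active means yellow fluorescent protein signal ratio exceeding the buffer control mean by over 5 SD of those controls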;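 further: ratio is mean of duplicate wells from kinetic YFP trace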
# ClC-1 rat inh – ClC-1 chloride channel inhibition, selectivity assay for TMEM16A inhibitor project, cell-based, voltage-dependent ClC-1; ratio percent, % at 10 µM; shares compounds with TMEM16A inh; CHO ClC-1-YFP, iodide influx fluorescence quench; iodide control reads 0, buffer control 100; 2,300 tested, under 10 active;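 active means duplicate-mean ratio percent above the mean of iodide-only control wells, which defines zero, plus 5 of their SD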;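 further: higher percent means stronger block of ClC-1 iodide influx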
# * = called active by the depositor; i = inactive; / = no result given.
SMILES,TMEM16A act,CHT inh,CHT PAM,TMEM16A inh,TMEM16A reconf,TMEM16A Ca cntr,YFP-HEK293 quench,ClC-1 rat inh
O=C(Nc1cccc(C(F)(F)F)c1)C1CC(=O)N(CCc2ccccc2)C1 (stereo not given),i,/,/,/,/,/,/,/
COc1ccc(CN2C(=O)c3ccccc3C(/C=N\OCc3ccc(C)cc3)C2=O)cc1 (stereo not given),i,i,i,i,26.0%*,i,-1.25,-6.5
CCN(CC(=O)Nc1ccccc1C(F)(F)F)C(=O)/C=C/c1ccc(Cl)c([N+](=O)[O-])c1,i,i,i,i,/,/,/,/
Cn1c(SCC(=O)NC2CCS(=O)(=O)C2)nc2ccccc21 (stereo not given),i,/,/,/,/,/,/,/
CCOCC(=O)Nc1cc(C(F)(F)F)ccc1Oc1cccc(Br)c1,i,i,i,25*,17.5%*,i,-1.09,-9.0
CN(C)C(CNC(=O)CSc1nc2sc3c(c2c(=O)n1C)CCCC3)c1ccccc1 (stereo not given),i,/,/,/,/,/,/,/
Cc1cc(C)c(S(=O)(=O)NCc2ccncc2)c(C)c1,i,i,i,100*,30.0%*,i,-0.861,-16.0
CCOc1ccc(OCc2ccc(C(=O)OCc3ccccn3)o2)cc1,i,i,i,100*,i,i,-1.02,-4.0
Cc1ccc(-c2nn3c(C)nnc3s2)cc1N,i,i,i,100*,i,i,-1.17,-10.5
CSc1ccc(Cl)c(C(=O)NNC(=O)c2cccs2)c1,i,/,/,/,/,/,/,/
COc1ccc(NC(=O)CN(c2cc(C)cc(C)c2)S(=O)(=O)c2c(C)noc2C)cc1,i,i,i,100*,i,i,-1.14,0.5
C[C@H](CO)N1C[C@H](C)[C@@H](CN(C)S(=O)(=O)c2ccccc2)Oc2c(NC(=O)c3ccncc3)cccc2C1=O,i,/,/,/,/,/,/,/
O=C(O)c1ccc2c(=O)n(-c3ccc(F)c(Cl)c3)c(=S)[nH]c2c1,i,i,i,i,/,/,/,/
COc1cc(C(=O)C(=O)c2ccc(OC)c(OC)c2)ccc1O,i,/,/,/,/,/,/,/
Cc1cccc(-c2nnc(NC(=O)c3ccc(N4C(=O)CCC4=O)cc3)s2)c1,i,i,i,i,i,i,-0.864,-10.0
Cc1ccccc1-n1c(SCc2c(C)noc2C)nnc1-c1ccncc1,i,i,i,i,/,/,/,/
COCCCn1c(SCC(=O)NC2CCCC2)nnc1-c1cccs1,i,i,i,i,/,/,/,/
COc1cc(-c2noc(C)c2C#Cc2ccsc2)cc(OC)c1OC,i,i,i,100*,28.0%*,i,-1.38,-5.0
c1ccc(-c2cn(C[C@H]3CC[C@H](Cn4cc(-c5ccccn5)nn4)O3)nn2)nc1,i,i,i,i,/,/,/,/
N#CC1=C(N)NC(SCC(=O)c2ccc(Cl)cc2)=C(C#N)C12CCCC2,i,i,i,100*,i,i,-1.09,-6.0
CC(Oc1ccc(Cl)cc1Cl)c1nc(-c2ccc(NC(=O)c3cccnc3)cc2)no1 (stereo not given),i,i,i,25*,i,i,-0.972,-15.0
COc1ccc(CN(C)C(=O)Cn2cnc3c(OCc4ccccc4)ncnc32)cc1OC,i,/,/,/,/,/,/,/
CC1CC(C)CN(Cc2nc3c(c(=O)n(C)c(=O)n3C)n2CCN2CCOCC2)C1 (stereo not given),i,i,i,100*,i,i,-1.24,-4.0
CCCCCCC[N+](CC)(CC)CCCCc1ccc(Cl)cc1,i,i,i,i,/,/,/,/
Oc1ccccc1-c1cc(C(F)(F)C(F)F)[nH]n1,i,i,i,100*,i,i,-0.825,-13.0
SMILES,TMEM16A act,CHT inh,CHT PAM,TMEM16A inh,TMEM16A reconf,TMEM16A Ca cntr,YFP-HEK293 quench,ClC-1 rat inh
Cc1cc(O)cc2c1C1CCC3(C)C(=O)CCC3C1C=C2 (stereo not given),i,/,/,/,/,/,/,/
CN(Cc1ccccc1)S(=O)(=O)c1ccc(N2CCCC2=O)cc1,i,/,/,/,/,/,/,/
CC(=O)N1CCN(C(=O)COC(=O)CNC(=O)c2ccccc2C)CC1,i,i,i,i,/,/,/,/
O=C(Nc1cccnc1)c1ccccc1-c1nc(-c2ccccc2F)no1,i,i,i,25*,i,i,-0.865,-12.5
COc1ccc(N2CCN(C(=O)CSc3nnc4nc(C)cc(C)n34)CC2)cc1,i,i,i,25*,i,i,-1.25,-10.0
CCC(=O)N(CCC(c1ccco1)c1ccccc1OC)Cc1cccs1 (stereo not given),i,i,i,100*,i,i,-1.07,-18.0
Cc1csc(SCC(=O)Nc2nc(-c3ccccc3)cs2)n1,i,i,i,100*,i,i,-1.03,-5.0
Cc1oc(-c2cc(F)ccc2F)nc1CN1CCN(c2ncnc3ccccc23)CC1,i,i,i,100*,20.0%*,i,-1.12,-19.0
CCCn1c(N)c(C(=O)CSc2nncs2)c(=O)[nH]c1=O,i,/,/,/,/,/,/,/
C=C(C)CN(CC)C(=O)CN1C(=O)NC2(CCCc3ccccc32)C1=O (stereo not given),i,i,i,i,/,/,/,/
O=C(Nc1ccc2c(c1)C(=O)N(CC1CCCO1)C2=O)c1cccc(Br)c1 (stereo not given),i,i,i,100*,24.0%*,i,-0.991,-7.5
COc1ccc(CCNC(=O)c2cccc(Br)c2)cc1OC,i,i,i,i,/,/,/,/
CC(=O)c1ccc(N2CCN(C(=O)C3CCCN3S(=O)(=O)c3cccc4nsnc34)CC2)cc1 (stereo not given),i,i,i,i,/,/,/,/
COc1ccc(CN2C(=O)c3cccnc3C2=O)cc1S(=O)(=O)N1CCOc2ccc(Cl)cc21,i,i,i,i,/,/,/,/
N#C/C(=C/C1=C(N2CCOCC2)C(=C/c2ccc(Cl)cc2Cl)/CC1)C(=O)Nc1ccccc1F,i,/,/,/,/,/,/,/
CCc1ccc(CNc2ccc3c(c2)ncn3C(C)(C)C)cc1,i,i,i,i,/,/,/,/
COc1ccc(-c2cc(C3CCN(c4cc(Cl)nc(N)n4)CC3)[nH]n2)cc1,i,i,i,i,/,/,/,/
O=S(=O)(Nc1nc2ccccc2nc1Nc1ccc(N2CCOCC2)cc1)c1cc(Cl)ccc1Cl,i,i,i,100*,41.5%*,26.5%*,-1.01,-9.5
